Bioassay records as filed in PubChem.
Only some compounds are listed: those with a hit (about 2.5% of all), similar ones and a draw of the others.
LEDGF integ inh: blocks HIV-1 LEDGF/p75-dependent DNA integration | TR-FRET IN-LEDGF/p75 DNA integration, Eu/Cy5 | inhibition, % at 3.7 µM | 370,000 compounds, 0.64% hits | AID 743269;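 active = inhibition above the screen-wide mean plus 3 SD, cut at about 13% in these data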;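 also: signal is the Cy5 over europium emission ratio at 671 and 618 nm; 0% = plate median of compound wells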
MBD2 inh: blocks human MBD2 binding to methylated DNA. TR-FRET, MBD2 binding to methylated oligonucleotide. inhibition, % at 4.4 µM. 370,000 compounds, 0.31% hits. AID 686964; in the data active = inhibition above about 13%
UHRF1 binding: human UHRF1 methylated DNA binding inhibitors; UHRF1 binding to methylated oligo, TR-FRET; inhibition, % at 4.4 µM; Q96T88; 370,000 compounds, 0.75% hits; in the data active = inhibition above about 21%;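 also: UHRF1 SRA domain binding a hemimethylated CpG hairpin DNA probe; 0% = median of test compound wells and 100% = reference inhibitor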
Target sequence (Q96T88 whole entry, looked up, the tested form may be a part): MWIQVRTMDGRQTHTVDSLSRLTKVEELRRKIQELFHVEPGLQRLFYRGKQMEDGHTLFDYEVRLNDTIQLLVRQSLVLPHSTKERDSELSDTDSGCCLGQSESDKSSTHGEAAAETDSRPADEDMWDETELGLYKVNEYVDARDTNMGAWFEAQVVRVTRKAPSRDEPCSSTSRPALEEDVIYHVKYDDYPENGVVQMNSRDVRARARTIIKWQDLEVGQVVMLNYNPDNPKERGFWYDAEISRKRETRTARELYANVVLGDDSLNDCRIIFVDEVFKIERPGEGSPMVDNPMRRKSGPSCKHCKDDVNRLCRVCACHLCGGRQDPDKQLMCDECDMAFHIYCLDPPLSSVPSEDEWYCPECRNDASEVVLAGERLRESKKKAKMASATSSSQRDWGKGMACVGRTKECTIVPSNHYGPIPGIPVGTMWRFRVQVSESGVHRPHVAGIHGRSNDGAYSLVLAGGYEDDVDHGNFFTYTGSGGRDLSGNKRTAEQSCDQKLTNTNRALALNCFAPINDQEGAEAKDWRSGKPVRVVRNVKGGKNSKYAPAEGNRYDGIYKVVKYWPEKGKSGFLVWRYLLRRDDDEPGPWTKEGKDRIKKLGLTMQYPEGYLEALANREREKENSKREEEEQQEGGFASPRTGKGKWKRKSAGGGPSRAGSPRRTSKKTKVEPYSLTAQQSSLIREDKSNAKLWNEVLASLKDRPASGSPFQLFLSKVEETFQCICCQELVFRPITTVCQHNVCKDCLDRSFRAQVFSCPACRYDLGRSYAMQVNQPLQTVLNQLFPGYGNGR
PRMT1 FP inh: PRMT1 (human) inhibition, primary screen; recombinant PRMT1, activity-based probe fluorescence polarization; inhibition, % at 2.79 µM; 370,000 compounds, 1.3% hits;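 active = inhibition above about 21% made by adding two undisclosed values, limit read from the data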
PRMT1 confirm: PRMT1 (human) inhibition, FP confirmation; shares compounds with PRMT1 FP inh; recombinant His-PRMT1, activity-based probe fluorescence polarization; inhibition, % at 2.79 µM; 3,300 compounds, 42% hits; AID 687036;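 active = mean inhibition across replicates above the hit cutoff derived for the earlier primary screen, cut at about 22% in these data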
UHRF1 ctr MBD2: UHRF1 methyl-oligo binding inhibition as MBD2 counter-screen; AID 720530; UHRF1 binding to methylated oligonucleotide, TR-FRET; inhibition, % at 4.4 µM; 1,000 compounds, 25% hits; shares compounds with MBD2 inh; in the data active = inhibition above about 21%;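 also: UHRF1 SRA domain binding a labeled hemimethylated CpG hairpin DNA; 0% = vehicle only and 100% = reference inhibitor with vehicle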
MBD2 DBD conf: MBD2-DBD methyl-DNA binding inhibition, TR-FRET confirmation; 1,000 compounds, 26% hits; shares compounds with MBD2 inh; TR-FRET MBD2-DBD binding to methylated oligonucleotide; inhibition, % at 4.4 µM
IN multimer act: counter-screen for LEDGF/p75 integration inhibitors: HIV-1 integrase multimerization activators; shares compounds with LEDGF integ inh; TR-FRET HIV-1 integrase multimerization, biochemical; activation, % at 7.7 µM; 2,000 compounds, 17% hits; AID 1053131; in the data active = activation above about 8.9%
TR-FRET interf: counter-screen for LEDGF/p75 integration inhibitors: TR-FRET optical interference; shares compounds with LEDGF integ inh; inhibition, % at 7.7 µM; TR-FRET optical interference counterscreen, HIV-1 IN multimerization; 2,000 tested, under 10 active;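 active = inhibition above the mean over all tested compounds plus 3 SD, which no compound reached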;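 also: 0% = integrase with antibodies and DMSO and 100% = antibodies without integrase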
IN-LEDGF confirm: LEDGF/p75-dependent HIV-1 integration inhibition, confirmation; shares compounds with LEDGF integ inh; inhibition, % at 3.7 µM; 2,000 compounds, 36% hits; AID 1053136; TR-FRET LEDGF/p75-dependent HIV-1 integration, biochemical
Active calls of the source: *; i = inactive; · = no result given. Rule as the data show it, unless noted: active = inhibition above about 14%; inactive = the rest.

SMILES | LEDGF integ inh | MBD2 inh | UHRF1 binding | PRMT1 FP inh | PRMT1 confirm | UHRF1 ctr MBD2 | MBD2 DBD conf | IN multimer act | TR-FRET interf | IN-LEDGF confirm
O=C1OCCC1Sc1nnc(-c2cccnc2)n1-c1ccccc1F (configuration not stated) | -1 | 3 | 1 | 1 | · | · | · | · | · | ·
O=c1[nH]c(=S)[nH]c2c1[C@H](CCc1cccc(Cl)c1)O[C@H](C1CCCC1)C2 | -3 | -3 | -4 | -3 | · | · | · | · | · | ·
Oc1c(CN2CCOCC2)cc(CN2CCOCC2)c(O)c1O | 84* | 35* | 70* | 35* | 83* | 6 | 7 | 5 | -16 | 26*
O=C1/C(=C/c2ccco2)SC(=S)N1CC1CCCO1 (configuration not stated) | 16* | 8 | 29* | 35* | 6 | · | · | 4 | -22 | 15*
CN(C)C(=O)c1cccc(-c2cnc3c(NC=O)cc(-c4ccccc4N(C)C)cn23)c1 | 5 | 36* | -6 | 137* | 29* | -10 | 30* | · | · | ·
CNc1ccc(Br)cc(C(=O)/C=C/c2ccc(OC)cc2)c1=O | 30* | 8 | 12 | 44* | 39* | · | · | 3 | -16 | 27*
CSc1nc(NCCOCCO)c2sc3nc(-c4ccco4)c4c(c3c2n1)CCC4 | 26* | 9 | 29* | 41* | 24* | · | · | 0 | 2 | 15*
Cc1cccc(NC(=O)CN2C(=O)S/C(=C\c3ccc(-c4cccc(C(=O)O)c4C)o3)C2=O)c1 | -5 | 1 | 4 | 9 | · | · | · | · | · | ·
S=c1[nH]nc(-c2cc(-c3ccccc3)n[nH]2)n1/N=C/C=C/c1ccco1 | 3 | -4 | -2 | 12 | · | · | · | · | · | ·
CCN(CC)C(=O)CC[C@@H]1CC[C@]2(CCCN(Cc3nccs3)C2)O1 | -4 | -4 | -1 | 0 | · | · | · | · | · | ·
Cc1c(NC(=O)c2ccco2)cccc1-c1nc2cccnc2s1 | 2 | -5 | -1 | 6 | · | · | · | · | · | ·
CCOC(=O)c1cnc2c(ccc3ccccc32)c1NCCO | -1 | 3 | -2 | -3 | · | · | · | · | · | ·
C=CCSC1=N/C(=C\c2cc(OCC)c(OC(C)=O)c([N+](=O)[O-])c2)C(=O)S1 | 32* | -2 | 19 | 28* | 8 | · | · | 1 | -3 | 3
O=C(O)c1cc(O)c2c(c1)[C@H]([C@H]1c3cc(C(=O)O)cc(O)c3C(=O)c3c(O[C@@H]4O[C@H](CO)[C@@H](O)[C@H](O)[C@H]4O)cccc31)c1cccc(OC3O[C@H](CO)[C@@H](O)[C@H](O)[C@H]3O)c1C2=O (some centres not stated) | 82* | 33* | 73* | 37* | 13 | 90* | 94* | 74* | -261 | 80*
COc1ccc(-c2sc3cc(OC)c(OC)cc3c2C#CC(C)(C)O)cc1 | 0 | 6 | 12 | 0 | · | · | · | · | · | ·
COc1ccc(-c2cc(C(=O)OCC(=O)NC(C)C)c3ccccc3n2)cc1 | 5 | 2 | 0 | -7 | · | · | · | · | · | ·
COc1cc(Cl)c(C)cc1NC(=O)CSc1sc2c(O)cc(=O)[nH]c2c1C#N | 11 | 17* | 33* | 36* | 12 | 17 | 6 | · | · | ·
NC(=O)c1sc2nc(-c3ccco3)ccc2c1N | 41* | 12 | 28* | 51* | 17 | · | · | 13* | -64 | 8
Cc1ccsc1C(=O)N1CCC1(C)C(=O)NCC(C)(C)C (configuration not stated) | 0 | -3 | 2 | -2 | · | · | · | · | · | ·
CCOc1ccc(NC(=S)NC(=O)/C=C/c2ccco2)cc1 | 4 | 0 | -2 | 6 | · | · | · | · | · | ·
NS(=O)(=O)c1ccc(N/N=C/c2ccc(O)c(O)c2O)c([N+](=O)[O-])c1 | 72* | -6 | 8 | 46* | 79* | · | · | 33* | -167 | 85*
CC(C)(CS(=O)(=O)[O-])NC(=O)CC[N+](C)(C)CCO | 39* | 54* | 92* | 0 | · | 95* | 85* | 122* | i | 38*
CC(=O)Nc1cccc(C(=O)NNC(=O)c2n[nH]c(=O)c3ccccc23)c1 | 4 | -4 | -3 | 1 | · | · | · | · | · | ·
CCOc1ccc(S(=O)(=O)Nc2cc(SCC(=O)O)c(O)c3ccccc23)cc1 | 25* | -4 | -6 | 65* | 93* | · | · | 2 | -7 | 43*
CCOC(=O)COc1ccc(S(=O)(=O)N2CCN(c3ccccc3F)CC2)cc1 | 0 | 11 | 5 | 12 | · | · | · | · | · | ·
SMILES | LEDGF integ inh | MBD2 inh | UHRF1 binding | PRMT1 FP inh | PRMT1 confirm | UHRF1 ctr MBD2 | MBD2 DBD conf | IN multimer act | TR-FRET interf | IN-LEDGF confirm
O=c1cc(-c2ccc(Cl)cc2)[nH][nH]1 | 13 | 1 | 4 | -2 | · | · | · | · | · | ·
O=C(c1cnn2c(C(F)F)cc(C3CC3)nc12)N1CCCC1 | 3 | 4 | -2 | 2 | · | · | · | · | · | ·
CCCCNC(=S)N1CCC(Cc2ccccc2)CC1 | 5 | -5 | -4 | -3 | · | · | · | · | · | ·
Cc1cc(/C=C(/C#N)c2nc3ccccc3[nH]2)c(C)n1-c1ccccc1C(=O)O | 1 | -10 | -2 | -2 | · | · | · | · | · | ·
COc1ccc2c3c(ccc2c1)C(=O)/C(=C/O)CC3 | 17* | 4 | 4 | 30* | 24* | · | · | 5 | -17 | 27*
CC(Oc1ccccc1)C(=O)N1CCN(c2ccc(N3CCOCC3)nn2)CC1 (configuration not stated) | 3 | -3 | 2 | -1 | · | · | · | · | · | ·
CCCCCC(=O)Nc1cc(S(=O)(=O)O)cc2cc(S(=O)(=O)O)cc(O)c12 | 91* | 97* | 99* | 45* | 57* | 103* | 113* | · | · | ·
COc1ccccc1-c1ccc(/C=C2\C=CC(=O)O2)o1 | 44* | 15* | 27* | 44* | 3 | 8 | 1 | 2 | -6 | 11
Cc1ccc(C2/C(=C(/O)c3ccc(Br)cc3)C(=O)C(=O)N2Cc2ccco2)o1 (configuration not stated) | 15* | -5 | 2 | 35* | 10 | · | · | 0 | -2 | 16*
COc1cc2c(cc1OC)-c1cc3ccc(OC)c(OC)c3c[n+]1CC2 | -3 | -14 | -17 | -2 | · | · | · | · | · | ·
CCC(=O)Nc1ncc2c(n1)CC(c1ccco1)CC2=O (configuration not stated) | 18* | 2 | 8 | 41* | 8 | · | · | 3 | -11 | -6
O=C(O)/C(=C\c1ccc(Cl)c([N+](=O)[O-])c1)c1ccc(S(=O)(=O)N2CCCCC2)s1 | 2 | 5 | -1 | 5 | · | · | · | · | · | ·
c1coc(-c2ccc3nncn3c2)c1 | 57* | 39* | 76* | 43* | 39* | 62* | 34* | 23* | -116 | 73*
COc1ccc(NC(=O)N[C@H]2CC[C@@H](CC(=O)NC3CCC3)O[C@@H]2CO)cc1 | 3 | -6 | -1 | -4 | · | · | · | · | · | ·
O=C(CCN1C(=O)/C(=C/c2ccco2)SC1=S)Nc1ccc(C(=O)O)c(O)c1 | 54* | 21* | 62* | 39* | 30* | · | · | 12* | -59 | 40*
Cc1ccc(-c2cc(-c3ccccc3)c3c(N)c(S(C)(=O)=O)sc3n2)cc1 | 8 | -4 | 3 | 18 | · | · | · | · | · | ·
